The source of these data is PubChem BioAssay (Tox21).

Assay [1] in a line: Nuclear factor erythroid 2-related factor 2/antioxidant responsive element (Nrf2/ARE) small molecule agonists: qHTS cell viability counter screen in human keratinocytes (AID 1919968; active means well fitted curve in the direction sought with a large enough effect in the repeat runs; an effect the other way counts as inactive or inconclusive; further: nearly all actives have a fitted effect of over 55% in size; further: potency means the concentration at half of the fitted maximal effect). In outline:
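In human HaCaT keratinocytes stably expressing an ARE-driven luciferase, compound exposure lasted 23 h at 37 C under 5% CO2. Viable cells are quantified with a protease-based fluorogenic reagent (CellTiter-Fluor) read 1 h after addition.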
For orientation: In qHTS, concentration-response curves come from the screen itself.

Assay [2] can be described thus: Nuclear factor erythroid 2-related factor 2/antioxidant responsive element (Nrf2/ARE) small molecule agonists: luciferase reporter gene qHTS assay in human keratinocytes (AID 1919969). Further: nearly all actives have a fitted effect of over 35% in size. Further: potency means the concentration at half of the fitted maximal effect. A general note: In a reporter assay the amount or activity of a reporter protein is the signal.
Assay [3] addresses KiSS-1 receptor (Homo sapiens) (UniProt Q969F8). Briefly: Human kisspeptin (KISS1R) small molecule agonists, calcium flux assay in KISS1R-HEK293 cells (AID 1920064; active means well fitted curve in the direction sought with a large enough effect in the repeat runs; an effect the other way counts as inactive or inconclusive). In a few lines:
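Concentration-response testing used 15 concentrations in triplicate on human KISS1R-expressing HEK293 cells. Calcium-dependent fluorescence (Ex/Em 480/540) was followed kinetically for 3 min after compound transfer.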
Background: Calcium assays in cells follow changes in intracellular calcium, usually with a dye or a luminescent sensor.

Assay [4] is described as follows: G protein-coupled receptor (GPCR) small molecule agonists, calcium flux assay: HEK293 wild type cell line counter screen (AID 1920065). In a few lines: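 Fluorescence intensity signals activation. After overnight (18 h) culture and a 1 h calcium dye load at 37 C, compounds are added by pin tool and the plate read at 480/540 nm for 3 min in 1 s steps.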
A short description of assay [5]: p53 small molecule agonists, cell-based qHTS assay with rat liver microsomes (AID 1963578). In outline:
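Quantitative HTS of the Tox21 10K library: p53RE-bla cells, rat liver microsomes plus NADPH at 0.5 mg/mL final each, 16 h at 37 C, beta-lactamase fluorescence detection.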

Assay [6] in a line: p53 small molecule agonists, cell-based qHTS assay with human liver microsomes: qHTS cell viability counter screen (AID 1963579). Further: nearly all actives have a fitted effect of over 45% in size. In outline: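 Viability of p53RE-bla cells is measured as CellTiter-Glo luminescence following a 16 h, 37 C incubation with compound, liver microsomes from human donors and NADPH.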
Assay [7] in a line: p53 small molecule agonists, cell-based qHTS assay with rat liver microsomes: qHTS cell viability counter screen (AID 1963580). Further: nearly all actives have a fitted effect of over 45% in size. Further: potency means the concentration at half of the fitted maximal effect. In a few lines: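 Luminescent ATP readout (CellTiter-Glo, 30 min at room temperature) reports viability of p53RE-bla HCT-116 cells after 16 h at 37 C with test compounds under metabolic activation by rat liver microsomes and NADPH at 0.5 mg/mL final each.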

The nature of assay [8]: p53 small molecule agonists, cell-based qHTS assay: qHTS cell viability counter screen (AID 1963581). Further: nearly all actives have a fitted effect of over 45% in size. In a few lines:
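Luminescence from CellTiter-Glo, reflecting ATP content, serves as the cytotoxicity measure; it is taken after the 2 h reporter substrate step in HCT-116 p53RE-bla cells dosed for 16 h at 37 C.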

A short description of assay [9]: p53 small molecule agonists, cell-based qHTS assay (AID 1963582; active means well fitted activation curve with a large enough effect in the signal ratio in the repeat runs, not every such curve was filed as active; the % refers to the signal ratio). In outline:
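After plating, p53RE-bla cells sat 5 h in the incubator; compounds or DMSO vehicle were pinned in; a 16 h incubation at 37 C followed; FRET substrate was added and, 2 h later at RT, fluorescence was measured.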

In assay [10] the target is 5-hydroxytryptamine receptor 2A (Homo sapiens) (UniProt P28223). Kind of assay: 5-hydroxytryptamine receptor 2A (HTR2A) small molecule antagonists, cell-based qHTS assay (AID 1963586). Further: nearly all actives have a fitted effect of over 45% in size. In a few lines: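 CHO cells stably expressing human HTR2A were plated for 18 h at 37 C, then loaded with calcium dye for 1 h. Compounds were preincubated 5 min at room temperature before DOI (4 nM solution) was added. Kinetic fluorescence was read for 3 min.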
5-hydroxytryptamine receptor 2A (Homo sapiens), sequence (P28223 whole entry, looked up): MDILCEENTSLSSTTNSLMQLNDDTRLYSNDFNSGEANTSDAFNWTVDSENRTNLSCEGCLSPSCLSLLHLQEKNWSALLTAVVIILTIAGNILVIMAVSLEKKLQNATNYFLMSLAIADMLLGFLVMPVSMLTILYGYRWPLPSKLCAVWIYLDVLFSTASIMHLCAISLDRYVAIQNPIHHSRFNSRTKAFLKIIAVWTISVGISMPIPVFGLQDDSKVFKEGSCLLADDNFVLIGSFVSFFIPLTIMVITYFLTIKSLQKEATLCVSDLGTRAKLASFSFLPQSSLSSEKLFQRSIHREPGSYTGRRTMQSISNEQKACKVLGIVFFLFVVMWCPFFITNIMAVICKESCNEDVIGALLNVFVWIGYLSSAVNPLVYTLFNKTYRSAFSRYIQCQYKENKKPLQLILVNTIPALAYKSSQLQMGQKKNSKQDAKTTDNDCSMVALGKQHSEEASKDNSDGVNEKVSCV

The target is the same in assay [11]. Briefly: 5-hydroxytryptamine receptor 2A (HTR2A) small molecule agonists, cell-based qHTS assay (AID 1963587). Further: nearly all actives have a fitted effect of over 30% in size. In outline:
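HTR2A-CHO cells, plated 18 h at 37 C/5% CO2, dye-loaded 1 h at 37 C; compounds in DMSO added by pin tool (agonist mode). Intracellular calcium flux read as kinetic fluorescence on FDSS over 2 min at 1 s intervals.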

The target of assay [12] is Muscarinic acetylcholine receptor M1 (Homo sapiens) (UniProt P11229). Kind of assay: Cholinergic receptor muscarinic 1 (CHRM1) small molecule antagonists, cell-based qHTS assay (AID 1963588). Further: nearly all actives have a fitted effect of over 40% in size. In outline:
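Compounds were tested at 15 concentrations in three independent runs. Dye-loaded CHRM1-CHO cells were exposed 5 min at room temperature before stimulation by acetylcholine added at 50nM. Intracellular calcium was read kinetically on FDSS for 3 min.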

Assay [13] shares this target. Briefly: Cholinergic receptor muscarinic 1 (CHRM1) small molecule agonists, cell-based qHTS assay (AID 1963589). Further: nearly all actives have a fitted effect of over 35% in size. In outline:
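Fluorescent calcium dye reports M1 activation in stably transfected CHO cells. Compounds, 15 concentrations, added after 1 h dye loading at 37 C; kinetic reading at 1 sec intervals.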

Assay [14] is described as follows: cAMP Responsive Elements (CRE) small molecule agonists, cell-based qHTS assay (AID 1963590). In a few lines:
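Compound exposure lasted 3 h at 37 C/5% CO2 in CRE-bla HEK 293T cells grown in assay medium with 10% dialyzed FBS and 25 mM HEPES. Reporter signal came from LiveBLAzer B/G FRET substrate, 2 h, room temperature.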

The nature of assay [15]: cAMP Responsive Elements (CRE) small molecule antagonists, cell-based qHTS assay (AID 1963591; active means well fitted inhibition curve with a large enough effect in the signal ratio in the repeat runs, not every such curve was filed as active; the % refers to the signal ratio). In a few lines: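 Stimulation used NKH477 at a final 0.25 uM for 3 h in compound-treated CRE-bla HEK293T cells, seeded 18 h beforehand. Reporter activity was measured with LiveBLAzer B/G FRET substrate after 2 h at room temperature.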
Assay [16] deals with Beta-2 adrenergic receptor (Homo sapiens) (UniProt P07550). Briefly: Adrenergic beta2 receptor (ADRB2) small molecule antagonists, cell-based qHTS assay (AID 1963592). Further: series mostly up to about 92 µM; nearly all actives have a fitted effect of over 50% in size. In a few lines: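 Assay format: CHO-ADRB2 cells, 18-20hr seeding at 37C/5% CO2, then compound plus 1nM isoproterenol agonist mix for 0.5hr RT. Homogeneous time-resolved fluorescence cAMP detection after 1hr, expressed as 665/615 nm ratio.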
Beta-2 adrenergic receptor (Homo sapiens), sequence (P07550 whole entry, looked up): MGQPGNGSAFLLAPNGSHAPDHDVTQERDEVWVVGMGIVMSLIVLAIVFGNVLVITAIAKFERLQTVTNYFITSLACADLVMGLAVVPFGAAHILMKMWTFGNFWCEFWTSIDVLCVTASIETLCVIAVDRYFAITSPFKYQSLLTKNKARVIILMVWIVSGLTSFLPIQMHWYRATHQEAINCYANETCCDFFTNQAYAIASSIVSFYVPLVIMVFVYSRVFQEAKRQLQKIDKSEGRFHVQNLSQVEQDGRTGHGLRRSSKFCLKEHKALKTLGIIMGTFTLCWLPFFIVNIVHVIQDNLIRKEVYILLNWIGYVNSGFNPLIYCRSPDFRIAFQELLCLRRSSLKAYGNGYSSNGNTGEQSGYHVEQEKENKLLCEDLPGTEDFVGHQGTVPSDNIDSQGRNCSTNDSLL

The target is the same in assay [17]. Briefly: Adrenergic beta2 receptor (ADRB2) small molecule agonists, cell-based qHTS assay (AID 1963593).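 Further: CHO cells stably overexpressing human ADRB2.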 In outline:
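CHO cells stably over-expressing ADRB2 were plated overnight at 37C, then dosed with compounds plus a stimulation mix containing 100uM IBMX and 25uM Ro-20-1724 for 0.5hr at room temperature. cAMP was measured by HTRF competition, 1hr.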

Assay [18] concerns the target D(2) dopamine receptor (Homo sapiens) (UniProt P14416). Briefly: Dopamine D2 receptor (DRD2) small molecule agonists, cell-based qHTS assay (AID 1963594). Further: nearly all actives have a fitted effect of over 35% in size. In a few lines:
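HEK293 cells stably expressing DRD2 were cultured 24 h at 37 C, then given Ro20-1724 (0.1 mM final) and compounds for 10 min at room temperature. NKH477 (200nM) was then added for 30 min. cAMP was read by HTRF.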

For assay [19] the target is unchanged. Kind of assay: Dopamine D2 receptor (DRD2) small molecule antagonists, cell-based qHTS assay (AID 1963595; active means well fitted inhibition curve with a large enough effect in the signal ratio in the repeat runs, with a control signal flat; the % refers to the signal ratio). In a few lines:
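DRD2-HEK293; 0.1 mM Ro20-1724; cpd 10 min RT; NKH477 200 nM + quinpirole 12 nM, 30 min RT; HTRF cAMP (cAMP-d2/anti-cAMP cryptate), 665/620 nm ratio after 1 h.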

Assay [20] can be described thus: p53 small molecule agonists, cell-based qHTS assay with human liver microsomes (AID 1963577).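 Further: p53 response element beta-lactamase reporter cells with liver microsomes plus NADPH.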 In a few lines: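 HLM-supplemented p53RE-bla reporter assay: 16 h compound exposure at 37 C, microsomes and NADPH each 0.5 mg/mL final, read by fluorescence intensity.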

Records with an inconclusive call do not appear. Some compounds were tested as several samples or in several runs, with calls that do not always agree. Calls of active or inactive are those of the source. Unless noted, the call rests on the fitted dose curve.

D(2) dopamine receptor (Homo sapiens), sequence (P14416 whole entry, looked up): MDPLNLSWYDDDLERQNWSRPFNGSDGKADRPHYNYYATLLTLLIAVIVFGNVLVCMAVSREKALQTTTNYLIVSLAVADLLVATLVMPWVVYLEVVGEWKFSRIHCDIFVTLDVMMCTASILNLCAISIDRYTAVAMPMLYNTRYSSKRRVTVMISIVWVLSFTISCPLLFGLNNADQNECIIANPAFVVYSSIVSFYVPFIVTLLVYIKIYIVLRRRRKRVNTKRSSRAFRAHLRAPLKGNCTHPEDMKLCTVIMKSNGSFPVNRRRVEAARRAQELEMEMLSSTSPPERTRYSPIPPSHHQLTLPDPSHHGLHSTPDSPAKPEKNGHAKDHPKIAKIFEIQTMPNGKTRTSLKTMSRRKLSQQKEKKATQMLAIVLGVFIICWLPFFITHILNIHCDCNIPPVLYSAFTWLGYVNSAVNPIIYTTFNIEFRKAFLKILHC
KiSS-1 receptor (Homo sapiens), sequence (Q969F8 whole entry, looked up): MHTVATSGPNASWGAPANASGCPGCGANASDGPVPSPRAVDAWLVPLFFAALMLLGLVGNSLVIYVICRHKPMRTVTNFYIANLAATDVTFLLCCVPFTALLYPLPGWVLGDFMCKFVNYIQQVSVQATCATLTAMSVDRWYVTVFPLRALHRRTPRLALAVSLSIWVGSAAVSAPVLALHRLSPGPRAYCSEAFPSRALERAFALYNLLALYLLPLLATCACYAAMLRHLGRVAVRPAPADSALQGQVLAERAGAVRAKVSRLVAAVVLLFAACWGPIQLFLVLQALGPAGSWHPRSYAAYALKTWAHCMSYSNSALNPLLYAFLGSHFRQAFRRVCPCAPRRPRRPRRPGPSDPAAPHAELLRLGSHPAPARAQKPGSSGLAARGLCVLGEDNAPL
Muscarinic acetylcholine receptor M1 (Homo sapiens), sequence (P11229 whole entry, looked up): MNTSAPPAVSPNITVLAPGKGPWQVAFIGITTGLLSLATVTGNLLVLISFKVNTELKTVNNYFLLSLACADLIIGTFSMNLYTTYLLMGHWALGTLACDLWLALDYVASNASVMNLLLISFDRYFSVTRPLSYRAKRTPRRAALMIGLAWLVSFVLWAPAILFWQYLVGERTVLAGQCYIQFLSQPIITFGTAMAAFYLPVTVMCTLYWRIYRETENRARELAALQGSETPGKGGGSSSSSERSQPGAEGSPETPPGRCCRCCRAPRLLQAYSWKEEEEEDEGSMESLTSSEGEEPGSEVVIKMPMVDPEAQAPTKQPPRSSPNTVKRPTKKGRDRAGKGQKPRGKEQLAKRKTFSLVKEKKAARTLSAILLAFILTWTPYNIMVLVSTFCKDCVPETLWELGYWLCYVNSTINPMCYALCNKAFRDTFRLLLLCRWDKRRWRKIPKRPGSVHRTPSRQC

Regarding `CCCCN(CC)C(=O)SCCC`, the Potency result in assay [1], in [2], in assay [3], in [4], in [5] and in [6] was “inactive” throughout. Besides, the Potency entry in [7], in assay [8], in assay [9], in assay [10], in assay [11] and in assay [12] was “inactive” throughout. The Potency entry in assay [13], in assay [14], in assay [15], in assay [16], in assay [17] and in [18] was “inactive” in each case. Besides, in assay [19], the Potency result was “inactive”.
With `CCCC(=O)Cl`, the Potency result in [1], in [2], in assay [3], in assay [20], in [5] and in assay [6] was “inactive” throughout. For the same molecule, the Potency result in [7], in assay [8], in assay [10], in assay [11], in [12] and in assay [13] was “inactive” throughout. The Potency entry in [14], in assay [15], in assay [16], in [17], in [18] and in assay [19] was “inactive” in each case.
As to `NC(=S)Nc1ccccc1`, the Potency result in assay [1], in assay [3], in assay [4], in [6], in assay [8] and in [10] was “inactive” each time. Besides, the Potency result in assay [11], in [12], in [13], in assay [14], in assay [15] and in [16] was “inactive” each time. Also, the Potency result in assay [18] and in assay [19] was “inactive” each time. For the same molecule, the Potency in assay [2] is 55.4 µM (active) and inactive; in assay [7], 29.4 µM (active) and inactive.
On to `CC(C)(C)OOC(C)(C)CCC(C)(C)OOC(C)(C)C`, for which the Potency result in [1], in [2], in assay [3], in assay [20], in assay [5] and in assay [6] was “inactive” in each case. Further, the Potency result in [7], in assay [8], in [9], in [10], in [11] and in assay [12] was “inactive” throughout. In addition, the Potency result in [13], in assay [14], in assay [15], in assay [16], in assay [17] and in assay [19] was “inactive” in each case.
With `CNC(=O)O/N=C/C(C)(C)S(C)(=O)=O`, the Potency entry in assay [1], in [2], in [3], in [4], in assay [6] and in assay [7] was “inactive” throughout. The Potency entry in assay [8], in [10], in [11], in [12], in assay [13] and in assay [14] was “inactive” in each case. For the same molecule, the Potency result in assay [15], in [16], in assay [17], in assay [18] and in assay [19] was “inactive” each time.
As to `CCCCc1c(C)nc(NCC)[nH]c1=O`, the Potency entry in assay [1], in assay [2], in [3], in assay [4], in assay [20] and in assay [5] was “inactive” in each case. Moreover, the Potency result in [7], in assay [8], in assay [9], in assay [10], in assay [13] and in [14] was “inactive” in each case. The Potency result in assay [15], in assay [16], in assay [17], in assay [18] and in assay [19] was “inactive” each time.
Take `CCC[N+](=O)[O-]`: the Potency is 2.68 µM (active) and inactive in [1]; 44.9 µM (active) and inactive in assay [7]. Further, the Potency entry in assay [2], in [4], in assay [20], in assay [5], in assay [6] and in assay [8] was “inactive” throughout. For the same molecule, the Potency result in assay [9], in [10], in [11], in assay [12], in assay [13] and in assay [14] was “inactive” in each case. The Potency entry in [15], in [16], in assay [18] and in assay [19] was “inactive” in each case.
